SUMO Mot1 rescue: inhibitors of SUMOylation pathway: yeast Mot1-301 growth rescue. S. cerevisiae Mot1-301 growth rescue, ATP luminescence, 38.5C; percent above DMSO median, 100 means doubled. growth rescue, % at 18.8 µM. actives 1% (n = 320,000);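 active means every valid replicate shows activation above 250% relative to neutral control wells; inactive means the rest, any valid replicate at or below 250%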
PvdQ inh: blocks Pseudomonas aeruginosa PvdQ acylase activity; inhibition, % at 10 µM; purified PvdQ acylase, fluorescence plate reader; AID 488965; actives 0.063% (n = 340,000); in the data active means inhibition above about 30%, passing the limit was not always enough; inconclusive means no clear call, values can overlap the other calls
pCIP destab: compounds decreasing mouse p/CIP protein stability; Q05BA5; F442A p/CIP-EGFP cells, EGFP fluorescence, 16 h; decrease of EGFP signal, % at 10 µM; actives 0.01% (n = 290,000); AID 1984;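 active means EGFP signal decrease of at least 30% at 10 µM or well 3 SD below plate mean, unless failing retest; inactive means the rest, including hits failing retest or dose response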
JMJD2C inh: blocks human GASC-1 demethylase activity | GST-JMJD2C(1-420) H3K9me3 demethylation, DELFIA europium | inhibition, % at 2.35 µM | actives 0.069% (n = 330,000);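 active means more than half of a compound's replicate wells show inhibition beyond 50%, single wells judged on their own value; inconclusive means some, but no more than half, of replicates pass 50% inhibition; inactive means no replicate passes 50% inhibition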;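 further: signal counts dimethyl H3K9 product captured on neutravidin plate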
HDAC3 inh: human HDAC3 inhibition; O15379; recombinant HDAC3, fluorogenic peptide/trypsin coupled, fluorescence; inhibition, % at 8.3 µM; actives 0.15% (n = 320,000); AID 2718; in the data active means inhibition above about 26%, passing the limit was not always enough; inconclusive means no clear call, values can overlap the other calls
PHOSPHO1 inh: PHOSPHO1 (human) inhibition; actives 1.1% (n = 290,000); AID 1565; recombinant PHOSPHO1, absorbance phosphatase assay; inhibition, % at 13.3 µM; Q8TCT1; in the data active means inhibition above about 60%
Target sequence (Q8TCT1 whole entry, looked up): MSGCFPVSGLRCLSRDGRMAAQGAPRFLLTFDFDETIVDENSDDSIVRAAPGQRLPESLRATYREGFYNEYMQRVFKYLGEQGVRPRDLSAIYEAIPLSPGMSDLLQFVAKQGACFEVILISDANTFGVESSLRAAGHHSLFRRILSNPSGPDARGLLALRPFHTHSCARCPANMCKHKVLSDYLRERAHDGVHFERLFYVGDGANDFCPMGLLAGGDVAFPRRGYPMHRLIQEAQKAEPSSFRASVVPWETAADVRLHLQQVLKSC
A number is an active result; i = inactive; ? = inconclusive; nt = no result given. Rows were chosen to be rich in hits. Some 2.2% of all compounds tested hit in one or more screens of this group.

SMILES	SUMO Mot1 rescue	PvdQ inh	pCIP destab	JMJD2C inh	HDAC3 inh	PHOSPHO1 inh
COc1cccc(C2C(C(=O)c3ccco3)=C(O)C(=O)N2CCN(C)C)c1OC (stereo not drawn)	470	i	i	i	i	i
COC(=O)c1cc(N2C(=O)C3C(C2=O)C2(C)C=CC3(C)O2)ccc1Cl (stereo not drawn)	425.2	nt	i	i	i	i
Cc1nn(CCc2nc(-c3ccco3)cs2)c2[nH]c(=O)cc(C(F)(F)F)c12	i	i	i	i	i	77.4
COc1ccc(S(=O)(=O)N2CCN=C2SCc2cccc(F)c2)cc1	i	i	i	i	i	61
O=C(c1cccs1)n1nc(-c2ccccc2)nc1NCc1ccc(F)cc1	i	i	i	i	i	i
CC(=O)O[C@H]1C(=O)[C@@]2(C)[C@H]([C@H](OC(=O)c3ccccc3)[C@]3(O)C[C@H](OC(=O)[C@H](O)[C@@H](NC(=O)c4ccccc4)c4ccccc4)C(C)=C1C3(C)C)[C@]1(OC(C)=O)CO[C@@H]1C[C@@H]2O	i	i	nt	nt	i	nt
O=C(CC1Sc2ccccc2NC1=O)OCC(=O)N1CCc2ccccc21 (stereo not drawn)	i	i	i	i	i	62.4
CN(C)/C=C1/N=C(c2ccccc2)OC1=O	i	i	i	nt	i	i
Cc1ccccc1-n1c(=O)/c(=C\c2ccco2)s/c1=C(/C#N)C(=O)Nc1ccccc1	i	i	i	i	i	83.3
CCOc1cc(N2CCOCC2)c(OCC)cc1NC(=O)c1ccc(-n2ccnc2)c([N+](=O)[O-])c1	i	i	i	i	i	i
COc1ccc(S(=O)(=O)Nc2nnc(C(C)(C)C)s2)cc1	i	i	i	?	i	98
O=C(CC1C(=O)NCCN1Cc1ccccc1)NC1CCCCCC1 (stereo not drawn)	i	i	i	i	i	i
Cn1c(-c2sc(=S)n(-c3ccccc3)c2N)nc2ccccc21	i	i	i	i	i	i
Cc1cccc(C2c3[nH]c4ccccc4c3CCN2C(=O)c2cc(C(C)C)nc(N)n2)n1 (stereo not drawn)	i	i	i	i	i	68.4
Cc1ccc(S(=O)(=O)N2CCN(C(=O)CNC(=O)c3sc4ccccc4c3Cl)CC2)cc1	i	i	nt	i	i	nt
COC(=O)c1ccn(Cc2ccccc2Cl)n1	nt	i	i	i	nt	i
c1cncc(-c2nnc(-c3cccnc3)nn2)c1	i	i	i	i	i	66.0
CCc1nnc(NC(=O)CSc2nnc(COc3cccc(C)c3)o2)s1	nt	i	i	i	i	88
CCCC(C)C(=O)Nc1ccncc1 (stereo not drawn)	i	i	i	i	i	i
O=C(Nc1ncccc1O)c1ccc2c(c1)OCO2	i	i	nt	i	86	nt
COc1ccccc1Oc1ncnc2sccc12	nt	i	i	i	i	60.9
c1ccc(NCc2cccnc2)cc1	292.5	i	i	i	i	i
O=C(c1cn(-c2ccccc2)nc1-c1ccc(Cl)cc1)N1CCOCC1	331.1	i	i	i	i	i
CC(Oc1ccc2c3c(c(=O)oc2c1)CCC3)C(=O)NCC1CCC(C(=O)O)CC1 (stereo not drawn)	i	i	i	?	i	i
CCOC(=O)c1cnc(SCC(=O)c2ccccc2)nc1N	i	i	i	i	i	102
SMILES	SUMO Mot1 rescue	PvdQ inh	pCIP destab	JMJD2C inh	HDAC3 inh	PHOSPHO1 inh
O=C(Nc1cc(C(F)(F)F)ccc1N1CCOCC1)C1Cc2ccccc2CN1C(=O)c1ccco1 (stereo not drawn)	i	i	i	i	i	65
Oc1c(C(c2cccs2)N2CCN(c3ccccc3)CC2)ccc2cccnc12 (stereo not drawn)	i	nt	i	i	i	69.1
Cc1ccc(NC(=O)C2CCN(S(=O)(=O)c3ccc4c(c3)CC(C)N4C(=O)C3CCC3)CC2)nc1 (stereo not drawn)	i	i	i	i	i	75.1
Cc1ccc(NC(=O)C(=O)NCCCN2CCCC2=O)cc1	433.1	i	nt	i	i	nt
COc1ccc(S(=O)(=O)N2CCC(C(=O)NCCN3CCOCC3)CC2)cc1C	i	i	i	i	i	i
CCN(CC)Cc1ccc(NC(=O)c2sc3cc(Cl)ccc3c2Cl)cc1	i	i	i	i	i	60.5
O=C(c1cn(-c2ccccc2)nc1-c1ccccc1)N1CCN(c2ccccn2)CC1	i	i	i	i	i	i
COc1ccc(C(=O)CSc2nnc(CNc3ccc(C)cc3C)n2Cc2ccco2)cc1	i	i	i	i	nt	91.3
Cc1csc(Nc2ccccc2C(F)(F)F)n1	i	i	i	i	i	i
O=C(Nc1ccn(Cc2ccccc2)n1)c1ccc2c(c1)OCO2	i	i	i	i	i	61
CCOc1ccc(NC(=O)COC(=O)c2ccc3ncsc3c2)cc1OCC	nt	i	nt	nt	nt	nt
COc1ccccc1/C=C1\NC(=S)N(CC2CCCO2)C1=O (stereo not drawn)	i	i	i	i	i	97.4
CC1(C)OC(=O)N(c2ccccc2)C12C=Cc1c(ccc3ccccc13)O2 (stereo not drawn)	273.9	i	i	i	i	i
O=C(COc1ccc(S(=O)(=O)Nc2ccccc2)cc1)NCc1cccnc1	i	i	i	i	i	i
CCCCCC#CCC#CCC#CCC#CCCCC(=O)O	i	i	i	?	nt	79.4
COc1ccc(NC(=O)C2CCCN(C(=O)NC3CCCCC3)C2)cc1OC (stereo not drawn)	i	34.3	i	i	i	i
Cc1cc2nc(/N=C(\N)NC(=O)N3c4ccccc4Sc4ccccc43)nc(C)c2cc1C	i	i	i	i	i	i
CCOC(=O)CNC(=O)CSc1nnc(SCC(=O)NCC(=O)OCC)s1	i	i	i	i	i	i
O=C(Nc1ccon1)c1nc[nH]c1C(=O)N1CCN(c2ccccc2)CC1	i	i	nt	i	i	nt
COc1ccccc1CN1CCC(n2nccc2NC(=O)CCOc2ccccc2)CC1	i	i	i	i	i	75.0
Cn1cc(C(=O)Nc2ccc(F)c(Cl)c2)cn1	i	i	i	i	i	i
O=C(CSc1ccccc1)Nc1nnc(COc2ccc(Cl)cc2)s1	i	i	i	i	i	77.6
CC1(OC(=O)c2ccc(Cl)nc2)C(=O)C=C2C=C(c3ccc(C#N)cc3)OC=C2C1=O (stereo not drawn)	i	nt	nt	i	i	nt
COc1cccc(CCN2C(=O)C(=O)N([C@@H](CNCc3ccccc3)Cc3ccccc3F)C[C@@H]2C(C)(C)C)c1	i	nt	i	i	i	i
COc1ccc(-c2c(-c3cc(OC)cc(OC)c3)n(C)c3ccc(-c4ccc(S(N)(=O)=O)cc4)cc23)cc1	i	i	nt	i	i	nt
SMILES	SUMO Mot1 rescue	PvdQ inh	pCIP destab	JMJD2C inh	HDAC3 inh	PHOSPHO1 inh
Cc1[nH]c(=O)[nH]c(=O)c1/C=C/C(=O)O	853.2	i	i	i	nt	i
COc1ccc(C2CC(=O)N3CN(c4ccc(C)c(Cl)c4)CSC3=C2C#N)cc1OC (stereo not drawn)	i	i	i	i	43	81
CCOC(=O)c1cnc2ccc(OCC)cc2c1N1CCN(C)CC1	i	i	i	i	nt	i
Cc1c(-n2c(-c3ccccc3)nc3ccccc3c2=O)c(=O)n(-c2ccccc2)n1C	i	i	i	i	i	60.0
Nn1c(SCC(=O)Nc2ccccc2C(F)(F)F)nncc1=O	i	i	i	i	i	i
Cn1cc(CN(CCO)Cc2cccs2)c(-c2ccccc2F)n1	i	i	i	i	i	i
Cc1cc(N)n2nc(C)c(-c3ccc(Cl)cc3)c2n1	nt	i	i	i	i	i
CCOc1c(Cl)cc(CNc2ccc(S(N)(=O)=O)cc2)cc1OC	nt	i	i	i	i	i
c1ccc(SCCN2CCN(c3ccccc3)CC2)cc1	i	i	i	i	i	i
Cn1cccc1/C=N/n1c(-c2ccc(C(C)(C)C)cc2)n[nH]c1=S	i	i	i	i	29	i
COCC(=O)Nc1nnc(COc2ccc(Cl)cc2)s1	nt	i	i	i	i	i

Screens from PubChem.
